{"source": "paper PMC4336329", "about": "(PLoS ONE, 2015)", "note": "The campaign covered roughly 310,000 compounds. About 14,000 (4.5%) showed an effect of 50% or more. The effect is printed as a negative number. The entries come from a sample that favours strong results as a whole.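 Also: peak tail current of the secondary pulse compared with the same well before compound.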", "data": [{"biological_target": "human ether-à-go-go-related gene (hERG) potassium channel (human, UniProt Q12809)", "sequence (Q12809 whole entry, looked up)": "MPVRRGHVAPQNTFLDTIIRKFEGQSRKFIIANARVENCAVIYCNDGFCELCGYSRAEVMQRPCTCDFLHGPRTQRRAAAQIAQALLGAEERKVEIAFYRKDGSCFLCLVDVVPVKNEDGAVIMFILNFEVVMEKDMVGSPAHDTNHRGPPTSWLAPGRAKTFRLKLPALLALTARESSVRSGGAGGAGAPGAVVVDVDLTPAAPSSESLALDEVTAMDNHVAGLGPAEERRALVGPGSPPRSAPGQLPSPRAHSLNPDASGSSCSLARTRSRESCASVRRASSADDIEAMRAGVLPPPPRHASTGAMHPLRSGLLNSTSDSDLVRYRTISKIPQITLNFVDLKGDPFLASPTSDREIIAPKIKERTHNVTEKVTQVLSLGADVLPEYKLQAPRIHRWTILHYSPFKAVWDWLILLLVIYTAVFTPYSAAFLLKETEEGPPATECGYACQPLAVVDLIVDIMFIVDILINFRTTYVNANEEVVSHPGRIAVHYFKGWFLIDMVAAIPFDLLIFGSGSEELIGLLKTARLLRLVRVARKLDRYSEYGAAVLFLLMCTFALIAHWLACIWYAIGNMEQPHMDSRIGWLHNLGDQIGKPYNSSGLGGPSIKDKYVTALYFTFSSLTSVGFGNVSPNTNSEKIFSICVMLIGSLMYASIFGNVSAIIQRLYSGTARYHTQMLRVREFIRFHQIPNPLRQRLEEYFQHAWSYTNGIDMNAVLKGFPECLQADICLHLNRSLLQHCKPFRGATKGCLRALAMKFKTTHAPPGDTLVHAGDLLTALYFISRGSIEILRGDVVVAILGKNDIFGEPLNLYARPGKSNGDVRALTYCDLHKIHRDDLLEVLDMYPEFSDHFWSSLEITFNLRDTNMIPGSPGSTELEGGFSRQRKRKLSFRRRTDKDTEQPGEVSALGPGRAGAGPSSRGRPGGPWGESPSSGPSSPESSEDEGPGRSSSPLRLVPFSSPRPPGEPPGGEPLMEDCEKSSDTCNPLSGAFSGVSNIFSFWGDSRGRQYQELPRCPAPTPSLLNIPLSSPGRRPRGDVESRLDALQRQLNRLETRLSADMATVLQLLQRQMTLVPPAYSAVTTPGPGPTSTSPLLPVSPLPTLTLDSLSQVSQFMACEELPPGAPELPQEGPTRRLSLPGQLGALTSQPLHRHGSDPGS", "experiment": "primary screen, population patch clamp on CHO cells stably expressing hERG; higher = less effect of the substance", "units": {"hERG current change (%, negative = inhibition) at 10uM": "%"}, "values": [{"smiles": "Nc1nonc1-n1nnc(C(=O)N/N=C/c2cccc(Cl)c2)c1CN1CCCCCC1", "hERG current change (%, negative = inhibition) at 10uM": 18.4}, {"smiles": "COc1ccccc1NS(=O)(=O)c1ccc(-c2cc(C)no2)s1", "hERG current change (%, negative = inhibition) at 10uM": -69.5}, {"smiles": "COc1ccc(F)cc1C(=O)C1CCCN(Cc2cccn2-c2ccccn2)C1", "note": "(centres unmarked)", "hERG current change (%, negative = inhibition) at 10uM": -83.5}, {"smiles": "CCN(CC)c1nc(C)nc2c1sc(=S)n2C", "hERG current change (%, negative = inhibition) at 10uM": -1.82}, {"smiles": "COc1ccc(CC(C)N2CCN(Cc3ccccc3)CC2)c(OC)c1", "note": "(centres unmarked)", "hERG current change (%, negative = inhibition) at 10uM": -75.3}, {"smiles": "CC(=O)N1CCN(C(=O)c2cc(=O)c3ccccc3o2)CC1", "hERG current change (%, negative = inhibition) at 10uM": 26.2}, {"smiles": "CCOC(=O)c1c(N)nn(C(=O)C(C)C)c1-c1ccc(OC)cc1", "hERG current change (%, negative = inhibition) at 10uM": 22.1}, {"smiles": "CSc1nnc([C@@H](NC(=O)OC(C)(C)C)C(C)C)o1", "hERG current change (%, negative = inhibition) at 10uM": -13.6}, {"smiles": "O=C(CNc1ccccc1)Nc1ccc(F)cc1", "hERG current change (%, negative = inhibition) at 10uM": 3.4}, {"smiles": "CC1CCN(S(=O)(=O)c2ccc(C(=O)NC3CCS(=O)(=O)C3)cc2)CC1", "note": "(centres unmarked)", "hERG current change (%, negative = inhibition) at 10uM": -5.94}, {"smiles": "COC(=O)c1ccc(OCC(O)CN2CCC(C)CC2)cc1", "note": "(centres unmarked)", "hERG current change (%, negative = inhibition) at 10uM": -15.3}, {"smiles": "O=C(CCc1nc2ccccc2c(=O)[nH]1)Nc1cc(C(F)(F)F)ccc1N1CCOCC1", "hERG current change (%, negative = inhibition) at 10uM": -35.3}, {"smiles": "O=c1[nH]c(Sc2ccc([N+](=O)[O-])cc2[N+](=O)[O-])nc2ccccc12", "hERG current change (%, negative = inhibition) at 10uM": 9.99}, {"smiles": "O=[N+]([O-])c1cc([N+](=O)[O-])c(N2CCCCCC2)cc1NCCO", "hERG current change (%, negative = inhibition) at 10uM": -13.4}, {"smiles": "O=C(Nc1ccc(-c2n[nH]c(=S)o2)cc1)c1ccccc1", "hERG current change (%, negative = inhibition) at 10uM": 15.6}, {"smiles": "CCOC(=O)C1CCN(C(=O)CCNC(=O)c2cc(OC)c(OC)c(OC)c2)CC1", "hERG current change (%, negative = inhibition) at 10uM": 10.9}, {"smiles": "CCc1nc(SCC(=O)Nc2nnc(CC)s2)c2c(C)c(C)sc2n1", "hERG current change (%, negative = inhibition) at 10uM": 8.99}, {"smiles": "Cc1ccc(CNc2ccc3c(c2)ncn3C)cc1", "hERG current change (%, negative = inhibition) at 10uM": -33.8}, {"smiles": "Cc1ccc(CCC(=O)Nc2ccc(Cl)cc2)o1", "hERG current change (%, negative = inhibition) at 10uM": 12.8}, {"smiles": "Cc1ccccc1CSCCNC(=O)c1ccc(Cl)c(S(=O)(=O)N2CCOCC2)c1", "hERG current change (%, negative = inhibition) at 10uM": -42.2}, {"smiles": "CCOc1ccc(CCNC(=O)COC(=O)C2CC2)cc1OCC", "hERG current change (%, negative = inhibition) at 10uM": 3.41}, {"smiles": "COc1cccc(/C=N/NC(=O)C(C)n2nnc3ccccc32)c1", "note": "(centres unmarked)", "hERG current change (%, negative = inhibition) at 10uM": -1.1}, {"smiles": "CCN1CCN(c2nc(-c3ccccn3)nc3ccccc23)CC1", "hERG current change (%, negative = inhibition) at 10uM": -56.3}, {"smiles": "Cc1nc2ccccc2c(=O)n1-c1ccc(Cl)cc1[N+](=O)[O-]", "hERG current change (%, negative = inhibition) at 10uM": 10.1}, {"smiles": "O=C(CSc1nc(-c2ccccc2)c(-c2ccccc2)o1)NC1CCS(=O)(=O)C1", "note": "(centres unmarked)", "hERG current change (%, negative = inhibition) at 10uM": -27.1}, {"smiles": "COc1ccccc1CC(=O)N1CCN(c2ccc([N+](=O)[O-])cc2)CC1", "hERG current change (%, negative = inhibition) at 10uM": -52}, {"smiles": "CC(Sc1nnc(C2CC2)n1C1CC1)C(=O)Nc1ccccc1C#N", "note": "(centres unmarked)", "hERG current change (%, negative = inhibition) at 10uM": -10}, {"smiles": "N#CC[C@H](Cc1ccccc1)N1CCN(Cc2ccccc2)CCC1=O", "hERG current change (%, negative = inhibition) at 10uM": -24}, {"smiles": "O=C(Cc1ccc(F)cc1)Nc1nnc(SCC(=O)NC2CCCC2)s1", "hERG current change (%, negative = inhibition) at 10uM": 1.56}, {"smiles": "O=C1CC(c2ccccc2)SC(N(c2ccccc2)c2ccccc2)=N1", "note": "(centres unmarked)", "hERG current change (%, negative = inhibition) at 10uM": -0.167}, {"smiles": "COc1ccc(C(=O)NCCN2CCCC2)cc1.Cl", "hERG current change (%, negative = inhibition) at 10uM": 3.56}, {"smiles": "COc1cc(CN2CCCC(C(=O)c3sccc3C)C2)cc(Cl)c1O", "note": "(centres unmarked)", "hERG current change (%, negative = inhibition) at 10uM": -53.8}, {"smiles": "O=C(Nc1ccc(OCC(=O)N2CCOCC2)cc1)Nc1cccc(Cl)c1", "hERG current change (%, negative = inhibition) at 10uM": -7.18}, {"smiles": "COc1ccc(SCC(=O)Nc2ccc(N3CCN(C)CC3)c(F)c2)cc1", "hERG current change (%, negative = inhibition) at 10uM": -49.7}, {"smiles": "Cc1c(NC(=O)c2cc(-c3ccc(Cl)cc3)on2)c(=O)n(-c2ccccc2)n1C", "hERG current change (%, negative = inhibition) at 10uM": -55.1}, {"smiles": "Cc1sc2ncnc(N3CCC(C(=O)NNC(=O)COc4ccccc4F)CC3)c2c1C", "hERG current change (%, negative = inhibition) at 10uM": -57}, {"smiles": "O=C(COc1ccc2oc(-c3ccccc3)cc(=O)c2c1)Nc1ccccc1", "hERG current change (%, negative = inhibition) at 10uM": -2.43}, {"smiles": "O=C(c1ccc2nc3ccccc3c(=O)n2c1)N1CCN(Cc2ccc3c(c2)OCO3)CC1", "hERG current change (%, negative = inhibition) at 10uM": -60.9}, {"smiles": "O=C(c1ccccc1Br)N1CCN(c2ccccn2)CC1", "hERG current change (%, negative = inhibition) at 10uM": 9.41}, {"smiles": "CCCCCn1c(CN2CCN(C(=O)OCC)CC2)nc2c1c(=O)n(C)c(=O)n2C", "hERG current change (%, negative = inhibition) at 10uM": -34.6}, {"smiles": "CCCCC(CC(C)O)c1n[nH]c(=S)n1-c1ccccc1", "note": "(centres unmarked)", "hERG current change (%, negative = inhibition) at 10uM": 3.1}, {"smiles": "COc1ccc(-c2[nH]ncc2/C=N\\NC(=O)c2ccc(C(C)(C)C)cc2)cc1OC", "hERG current change (%, negative = inhibition) at 10uM": -9.5}, {"smiles": "COc1ccc(Br)c(C(=O)N2CCN(S(=O)(=O)c3cccs3)CC2)c1", "hERG current change (%, negative = inhibition) at 10uM": -9.75}, {"smiles": "CC[N+](C)(C)CCN(Cc1ccc(Cl)cc1)c1ccccn1.[Br-]", "hERG current change (%, negative = inhibition) at 10uM": -68.6}, {"smiles": "O=C(NCc1ccc(F)cc1)c1ccncc1", "hERG current change (%, negative = inhibition) at 10uM": 13.7}, {"smiles": "Cc1cc(C)c2c(=O)[nH]n(C3CC(C)N(C)CC3C)c2n1", "note": "(centres unmarked)", "hERG current change (%, negative = inhibition) at 10uM": 4.5}, {"smiles": "CCNC(=O)C1CC(=O)N(c2ccc(Br)cc2)C1", "note": "(centres unmarked)", "hERG current change (%, negative = inhibition) at 10uM": 2.64}, {"smiles": "COCCN1CN=C(NS(=O)(=O)c2ccc(C)cc2)NC1", "hERG current change (%, negative = inhibition) at 10uM": 16.3}, {"smiles": "O=C(c1cccc(S(=O)(=O)Nc2ccccc2Cl)c1)N1CCC1", "hERG current change (%, negative = inhibition) at 10uM": -0.443}, {"smiles": "Cc1ccc(C)c(S(=O)(=O)N2CCN(C(=O)CCNC(=O)c3ccc(Br)cc3)CC2)c1", "hERG current change (%, negative = inhibition) at 10uM": -33.4}, {"smiles": "COc1ccc(C2C(C(=O)OCC(=O)N3CCCCC3)CCC(=O)N2c2ccc(OC)cc2)cc1", "note": "(centres unmarked)", "hERG current change (%, negative = inhibition) at 10uM": -13.3}, {"smiles": "COc1ccc2oc(C(=O)N(C)Cc3ccc(OC(F)F)cc3)c(C)c2c1", "hERG current change (%, negative = inhibition) at 10uM": -53.8}, {"smiles": "Cc1ccc(Cl)cc1N1CCN(C(=O)CCCn2c(=O)c3cccn3c3cccnc32)CC1", "hERG current change (%, negative = inhibition) at 10uM": -15.1}]}]}
